Measured values reported in PubChem BioAssay AID485313 (National Center for Advancing Translational Sciences (NCATS), 2010).
Out of some 320,000 compounds screened, about 7,600 (2.4%) were called active. A call without a number means that no potency is given here. Another 3% or so got no clear call; they are omitted. This is one part of a sample in which actives are shown more often than they occur. Calls come from the whole dose curve; as a rule, active = well fitted activation curve with a large enough effect; inconclusive = small, poorly fitted or top-dose-only effect; inactive = no such curve, though single readings can be large or run the other way.

Assay: qHTS Assay for NPC1 Promoter Activators; note: nearly all actives have a fitted effect of over 60% in size;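 for activation: reporter is driven by a mutant NPC1 promoter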
Settings: Huh7 NPC1 promoter luciferase reporter, 24 h; series mostly up to 9.22 µM
In short: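 NPC1 promoter–luciferase Huh7 cells; 24 h compound; luminescence.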
Potency is the fitted concentration of half-maximal effect.

| SMILES | Potency | activation |
| --- | --- | --- |
| CCOC(=O)Cc1csc(SCC(=O)Nc2ccc(C)cc2F)n1 | inactive | – |
| O=C(N/N=C/c1cccc([N+](=O)[O-])c1)C1CC(=O)N(c2ccc(Br)cc2)C1 (centres undefined) | inactive | – |
| CC(C)CN(C(=O)CSc1nncn1C)C1CCS(=O)(=O)C1 (centres undefined) | inactive | – |
| CC(=O)Nc1ccc(S(=O)(=O)Nc2cccc(NC(=O)C(C)(C)C)c2)cc1 | inactive | – |
| COc1ccc2c3c(c(=O)oc2c1)C1O[C@](CCCCN2C(=O)c4ccccc4C2=O)(Cc2c1ccc1ccccc21)O3 | – | -3.07% [at 1.84 µM] (inactive) |
| COc1ccc(S(=O)(=O)N2CCOCC2)cc1NC(=O)Cc1c(F)cccc1Cl | inactive | – |
| N#Cc1ccc(CSc2nnc3ccccn23)cc1 | inactive | – |
| Cc1ccc2cc(/C=N/Nc3ccc(C(=O)O)cc3)c(Cl)nc2c1 | 1.12 µM (active) | – |
| COc1ccc2c(c1OC)C(=O)N(c1ccc(O)cc1)C2 | 2.82 µM (active) | – |
| CCCCNC(=O)Cn1nc(C)c(S(=O)(=O)N2CCOCC2)c1C | inactive | – |
| CC(=O)c1ccc(NC(=O)CSC(=S)N2CCCC2)cc1 | inactive | – |
| CC1CCCCC12NC(=O)N(CC(=O)OCC(=O)NCc1ccc(F)cc1)C2=O (centres undefined) | inactive | – |
| Cc1ccc(-c2cn3cc([N+](=O)[O-])ccc3n2)cc1 | 0.501 µM (active) | – |
| CC(C)(C)n1ncc2c(=O)n(Cc3c(Cl)cccc3Br)cnc21 | inactive | – |
| CCOC(=O)N1CCN(Cc2nc(N)nc(Nc3ccc(C)cc3)n2)CC1 | inactive | – |
| COc1ccc(F)cc1C(=O)COC(=O)c1n[nH]c(=O)c2ccccc12 | inactive | – |
| Cc1ccsc1C(=O)NC1CCCCC1C (centres undefined) | inactive | – |
| CC(=O)c1ccccc1NC(=O)C1CC(=O)N(c2ccc3c(c2)OCCO3)C1 (centres undefined) | inactive | – |
| CCc1ccc(NC(=O)Cn2ncn3c(cc4ccccc43)c2=O)cc1 | inactive | – |
| Nc1ccc(-c2nnc(-c3ccccc3)o2)cc1 | 3.16 µM (active) | – |
| CCn1c2ccc(F)cc2c2nnc(SCCN3CCOCC3)nc21 | inactive | – |
| CCCc1ccc(C(=O)COC(=O)CN2C(=O)NC3(CCCCC3C)C2=O)cc1 (centres undefined) | inactive | – |
| Cc1ccc(Oc2cnn(-c3ccccc3)c(=O)c2Br)cc1 | inactive | – |
| COc1ccccc1C(CNC(=O)c1ccc(C)c(S(=O)(=O)N2CCCCC2)c1)N(C)C (centres undefined) | inactive | – |
| O=C1C=C(c2cccc(Cl)c2)C[C@@H](c2ccc(F)cc2)C1 | inactive | – |

| SMILES | Potency | activation |
| --- | --- | --- |
| O=c1c(Cl)c(NC2CC2)cnn1-c1ccccc1 | inactive | – |
| CC1CC(=O)Nc2ccccc2N1C(=O)COc1ccc2cc(Br)ccc2c1 (centres undefined) | inactive | – |
| CN(C(=O)CSc1nnc(-c2ccc(C(C)(C)C)cc2)n1C)C1CCS(=O)(=O)C1 (centres undefined) | inactive | – |
| CC(=O)NC(NC(=S)Nc1c(C)n(C)n(-c2ccccc2)c1=O)C(Cl)(Cl)Cl (centres undefined) | inactive | – |
| COc1ccc(-c2csc(Nc3ccccn3)n2)cc1 | 0.631 µM (active) | – |
| COc1ccc(C(=O)N2CCN(c3ccc(C(C)=O)cc3F)CC2)cc1S(=O)(=O)NC1CC1 | inactive | – |
| COc1ccc2nc(SCc3ccccc3)nc(C)c2c1 | 3.16 µM (active) | – |
| O=C(CNC(=O)c1cccs1)N/N=C/c1cccc(Br)c1 | inactive | – |
| CCn1c(=O)c(=O)n(CC)c2cc(N3CCCCC3)c(NC(=O)c3ccc(Cl)cc3)cc21 | inactive | – |
| Nc1ccc(Nc2cc(O)c3ncccc3c2)cc1 | inactive | – |
| Cc1ccc(NC(=O)CN(C)C(=O)COC(=O)c2nccnc2N)cc1 | inactive | – |
| COc1ccc(-c2cc(C(=O)NCCCN3CCOCC3)no2)cc1 | inactive | – |
| COc1cc(/C=N/NC(=O)c2ccc(N3CCCC3=O)cc2)ccc1O | 2.51 µM (active) | – |
| COc1ccccc1N1CC(C(=O)NCCN2C(=O)S/C(=C\c3cccnc3)C2=O)CC1=O (centres undefined) | inactive | – |
| COc1ccccc1-c1cc(C(=O)NCCCn2ccnc2)no1 | inactive | – |
| N#CC1(NC(=O)COC(=O)CSc2ccc(F)cc2)CCCCC1 | inactive | – |
| O=C(OCc1ccc([N+](=O)[O-])cc1)c1ccccn1 | inactive | – |
| Cc1ccc(-n2ncc3c(Nc4cccc(C(=O)O)c4)ncnc32)cc1 | 0.794 µM (active) | – |
| COc1ccc(CNC(=O)c2ccc3oc(C(C)C)nc3c2)cc1 | 3.55 µM (active) | – |
| CCOc1ccc(C(=O)NC2CCN(CC(=O)NCc3cccs3)CC2)cc1 | inactive | – |
| CCOC(=O)c1ccc(NC(=S)Nc2cc(C)cc(C)n2)cc1 | inactive | – |
| CC(C)C[C@H](NC(=O)[C@H](O)[C@H](N)Cc1ccccc1)C(=O)O | – | 1.38% [at 46.1 µM] (inactive) |
| CC1(C)C(c2cccs2)=[N+]([O-])C2(CCCCC2=O)N1O (centres undefined) | inactive | – |
| O=C(c1cc(-c2ccc(F)cc2)on1)N1CCN(c2ccc(F)cc2)CC1 | inactive | – |
